Screening data as filed in PubChem BioAssay.
Shown are actives, neighbours in structure and some others; about 3.1% of the full set was active somewhere.
p53null 39C tox – kills p53 null cells at the nonpermissive temperature; H1299 p53-null (neo) cells, 39C, ATPlite viability, 24 h; Potency, µM (doses to about 46.1 µM), without a hit: at the highest dose activity, negative = cell killing, usual class: cytotoxic; 55,000 compounds, 0.97% hits; AID 904;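 note: potency is the fitted concentration of half-maximal effect; 0% = DMSO only and -100% = full killing by 100 µM tamoxifen; nearly all actives have a fitted effect of over 50% in size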
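Following overnight plating at 37C (600 cells/well), H1299-neo or H1299-p53A138V cells are dosed up to 46 uM. Incubation lasts 24 hr at 39C before ATP detection.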
PMP22 txn – modulators of PMP22 gene transcription in S16 Schwann cells | S16 Pmp22-F2sN Schwann cells, FLuc/NLuc coincidence luminescence, 24 h | Potency, µM (series often up to 57.5 µM), without a hit: at the top dose activity change, negative = inhibition, most hits filed as inhibitors | 43,000 compounds, 2% hits | AID 1508649; active = clear falling dose curves in both reporters; inconclusive = both reporters move, but less clearly or upward; inactive = either reporter flat; the % is the NLuc reporter signal; note: potency is the fitted concentration of half-maximal effect; % is set by controls: 0 for no effect and ±100 for the full control effect
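S16(c9) Schwann cells with FLuc/NLuc coincidence reporter in the Pmp22 3' UTR; compounds pin-transferred, 24 h at 37C. Dual-luciferase read: FLuc first, then NLuc after Stop&Glo, each 10 min at room temperature.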
p53null 32C kill – kills p53 null cells at the permissive temperature. H1299-neo p53 null cells, ATP luminescence, 24 h, 32C. Potency, µM (doses to about 46.1 µM), without a hit: top-dose activity change, negative = cytotoxicity, hits mostly cytotoxic. 55,000 compounds, 0.62% hits. AID 903;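 note: potency is the fitted concentration of half-maximal effect; 0% = DMSO only and -100% = full killing by 100 µM tamoxifen; nearly all actives have a fitted effect of over 55% in size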
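H1299-neo (p53-null) cells, 600/well, were pre-incubated overnight at 37C, then exposed to compounds at up to 46 uM for 24 hr at 32C. Viability was measured as ATP content by luminescence, and AC50 values came from Hill fits.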
OvCa metastasis – inhibitors of ovarian cancer cell adhesion and invasion in omental model | SKOV3ip1-GFP adhesion/invasion on 3D omental model, fluorescence | Potency, µM (highest dose often 45.8 µM), for the others: top-dose activity change, negative = inhibition, hits mostly inhibitors | 46,000 compounds, 0.1% hits | AID 1963576;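 note: potency is the fitted concentration of half-maximal effect; plate controls were DMSO wells for no effect and tomatine positive control wells for full effect; nearly all actives have a fitted effect of over 65% in size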
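qHTS, 4-pt dose (0.36-46 umol/L); SKOV3ip1-GFP, 1,200 cells/well, no FBS; primary omental fibroblast/mesothelial co-culture 48 h pre-grown; 2 h RT + 16 h 37 C; PBS wash, 4% PFA; GFP count 488/509 nm.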
mTORC1 inh – reduces mTORC1 signaling in Tsc2 and p53 null MEF cells. Tsc2-/- p53-/- MEF, phospho-rpS6 immunofluorescence/PI, 24 h. Potency, µM (top dose mostly 38.3 µM), for inactives: at the highest dose activity change, negative = inhibition, most hits filed as inhibitors. 44,000 compounds, 0.78% hits;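 note: potency is the fitted concentration of half-maximal effect; plate controls were DMSO for no effect and rapamycin for full effect; nearly all actives have a fitted effect of over 50% in size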
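Immunofluorescence of rpS6 phosphorylation in Tsc2-/-, p53-/- MEFs after 24 h compound exposure, normalized to propidium iodide signal. Activity is expressed as % positive cells, thresholded with 7.5 nM rapamycin.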
S16 F2sN tox – toxic to S16 Pmp22-F2sN Schwann cells; S16 Pmp22-F2sN Schwann cells viability, CellTiter-Glo, 24 h; Potency, µM (series often up to 57.5 µM), without a hit: top-dose activity change, negative = cytotoxicity, hits mostly cytotoxic; 43,000 compounds, 0.48% hits; AID 1508642; note: potency is the fitted concentration of half-maximal effect; % is set by controls: 0 for no effect and ±100 for the full control effect; nearly all actives have a fitted effect of over 65% in size
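CellTiter-Glo counter-screen, qHTS, 1536-well. Cells: S16(c9) Pmp22-F2sN, 500-1,000/well in DMEM + 10% FBS. Cpd 23 nL pin transfer, 24 h, 37C/5% CO2. Read: luminescence, CCD imager.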
NLuc sat counter – counter-screen for PMP22 expression modulators: NanoLuc inhibition, saturating substrate; Secreted NLuc enzyme (filtered S16 cell medium), Nano-Glo luminescence; 690 compounds, 4% hits; Potency, µM (top dose mostly 57.5 µM), for inactives: at the top dose activity change, negative = inhibition, actives largely listed as inhibitors; AID 1508638; shares compounds with PMP22 txn; note: potency is the fitted concentration of half-maximal effect; % is set by controls: 0 for no effect and ±100 for the full control effect
NLuc Km counter – inhibits NanoLuc under Km conditions, PMP22 counter-screen | 690 compounds, 5% hits | secreted NLuc enzyme, coelenterazine luminescence, Km conditions | shares compounds with PMP22 txn | Potency, µM (series often up to 57.5 µM), without a hit: at the highest dose activity change, negative = inhibition, hits mostly inhibitors; note: potency is the fitted concentration of half-maximal effect; % is set by controls: 0 for no effect and ±100 for the full control effect
FLuc counter – inhibits firefly luciferase, PMP22 counter-screen | shares compounds with PMP22 txn | AID 1508640 | purified P. pyralis FLuc, luminescence, 10 min | 690 tested, under 10 active | Potency, µM (series often up to 57.5 µM), without a hit: top-dose activity, negative = inhibition, most hits filed as inhibitors; note: % of control where 0% means no effect
Target sequence (P08659 whole entry, looked up): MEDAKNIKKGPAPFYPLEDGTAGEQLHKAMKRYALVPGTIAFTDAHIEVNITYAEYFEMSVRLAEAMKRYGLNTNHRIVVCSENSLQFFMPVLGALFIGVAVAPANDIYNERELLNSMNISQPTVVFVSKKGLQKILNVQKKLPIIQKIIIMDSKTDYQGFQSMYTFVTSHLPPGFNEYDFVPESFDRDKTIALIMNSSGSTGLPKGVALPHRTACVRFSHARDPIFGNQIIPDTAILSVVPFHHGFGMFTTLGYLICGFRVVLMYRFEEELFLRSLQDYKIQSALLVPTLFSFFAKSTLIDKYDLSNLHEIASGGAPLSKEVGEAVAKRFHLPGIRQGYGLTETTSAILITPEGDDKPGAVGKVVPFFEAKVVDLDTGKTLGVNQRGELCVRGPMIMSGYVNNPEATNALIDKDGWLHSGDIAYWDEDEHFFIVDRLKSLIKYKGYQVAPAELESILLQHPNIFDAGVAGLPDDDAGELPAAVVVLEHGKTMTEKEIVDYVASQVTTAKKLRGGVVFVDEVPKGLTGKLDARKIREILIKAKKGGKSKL
S16 F2sN tox cnf – confirmation of cytotoxicity in S16 Pmp22-F2sN Schwann cells (luciferase reporters placed in the Pmp22 gene). Potency, µM (titrated, usually from 57.5 µM), inactives show at the highest dose activity change, negative = viability loss, hits mostly cytotoxic. S16 Schwann cells viability, CellTiter-Glo ATP luminescence, 24 h. shares compounds with PMP22 txn. AID 1508641. 690 compounds, 7% hits; note: potency is the fitted concentration of half-maximal effect; % is set by controls: 0 for no effect and ±100 for the full control effect
PMP22 txn cnf – PMP22 transcription modulation, confirmatory; shares compounds with PMP22 txn; S16 Schwann cells Pmp22-F2sN, dual luciferase, 24 h; Potency, µM (highest dose often 57.5 µM), for the others: at the top dose activity change, negative = inhibition, hits mostly inhibitors; 690 compounds, 22% hits; active = clear falling dose curves in both reporters; inconclusive = both reporters move, but less clearly or upward; inactive = either reporter flat; the % is the FLuc reporter signal; note: potency is the fitted concentration of half-maximal effect
PMP22 HiBiT cnf – confirmation of modulators of rat PMP22 protein expression. shares compounds with PMP22 txn. S16 Schwann cells Pmp22-HiBiT, luminescence, 48 h. Potency, µM (series often up to 27.9 µM), for the others: top-dose activity change, negative = inhibition, usual class: inhibitors. 95 tested, under 10 active. AID 1508647
Numbers without * were called inactive; i = inactive; ? = inconclusive; · = not tested or not shown; [ ] = remark or other dose. Unless noted, calls come from the whole dose curve; as a rule, active = well fitted curve in the direction sought with a large enough effect; inconclusive = small, poorly fitted or top-dose-only effect, or another doubt; inactive = no such curve, though single readings can be large; an effect the other way counts as inactive or inconclusive.

SMILES	p53null 39C tox	PMP22 txn	p53null 32C kill	OvCa metastasis	mTORC1 inh	S16 F2sN tox	NLuc sat counter	NLuc Km counter	FLuc counter	S16 F2sN tox cnf	PMP22 txn cnf	others
CN(C)Cc1cccc(N=C(c2ccccc2)c2c(O)[nH]c3cc(C(=O)N(C)C)ccc23)c1	·	·	·	14%	·	·	·	·	·	·	·
O=S(=O)(N=Cc1c(O)ccc2ccccc12)c1cccs1	·	·	·	23%	·	·	·	·	·	·	·
Cn1c(=O)oc2cc(S(=O)(=O)N3CCC(C(=O)N4CCN(c5cccc(Cl)c5)CC4)CC3)ccc21	13%	?	34%	i	-17%	?	·	·	·	·	·
CCOC(=O)c1ccc(N2C(=O)c3n[nH]c(-c4ccco4)c3C2c2ccc(O)c(OC)c2)cc1 (stereo unspecified)	?	11µM*	-13%	i	?	-22%	?	?	5%	4%	19µM*
Cc1ccc(NC(=O)Cn2c(=O)n(Cc3ccc4c(c3)OCO4)c(=O)c3ccc(C(=O)NC4CCCCC4)cc32)c(C)c1	27%	8.4µM*	10%	36%	-9%	4%	-1%	-3%	1%	-25%	?
Cc1nn2c(-c3ccccc3)cc(-c3ccccc3)nc2c1-c1ccc(Cl)cc1	49%	7%	11%	-6%	0%	9%	·	·	·	·	·
CSc1ccc(CCNC(=O)c2c(C)nn(-c3ccc(F)cc3)c2-n2cccc2)cc1	93%	15µM*	32%	6%	0%	-13%	-13%	4%	-12%	-15%	?
COc1ccc(-c2noc(CSc3nnc(-c4ccncc4)n3-c3ccc(C)cc3)n2)cc1	15%	8.9µM*	0%	i	-4%	-23%	?	?	-12%	-24%	3.7µM*	PMP22 HiBiT cnf=?
CCCCn1cc2c(c1-c1ccccc1Br)c(=O)n(C)c(=O)n2C	-14%	15µM*	0%	i	-4%	4%	?	-15%	-1%	0%	-41%
